The source made the active and inactive calls. The calls were made as follows: active = hit-call score of the fitted dose curve at least 0.9, where 1 is the maximum; inactive = score below 0.9.
Assay: ATG_FoxO_CIS: Attagene CIS-FACTORIAL HepG2 Assay for human Forkhead box O (FoxO) (AID 2282943)
Conditions: HepG2 Attagene cis-reporter, FoxO element, mRNA; actives raise or lower the signal
Method: ATG_CIS is a cell-based, multiplexed-readout assay that uses HepG2, a human liver cell line, with measurements taken at 24 hours after chemical dosing in a 24-well plate.ATG_FoxO_CIS is one of 52 assay component(s) measured or calculated from the ATG_CIS assay. It is designed to make measurements of mRNA induction, a form of inducible reporter, as detected with fluorescence intensity signals by Reverse transcription polymerase chain reaction (RT-PCR) and Capillary electrophoresis technology.Data from the assay component ATG_FoxO_CIS was analyzed into 1 assay endpoint. This assay endpoint, ATG_FoxO_CIS, was analyzed with bidirectional fitting relative to DMSO as the negative control and baseline of activity. Using a type of inducible reporter, measures of mRNA for gain or loss-of-signal activity can be used to understand the reporter gene at the transcription factor-level as they relate to the gene FOXO1 and FOXO3. Furthermore, this assay endpoint can be referred to as a primary readout, because this assay has produced multiple assay endpoints where this one serves a reporter gene function. To generalize the intended target to other relatable targets, this assay endpoint is annotated to the dna binding intended target family, where the subfamily is forkhead box protein.
Human liver HepG2 cells are transiently transfected with multiple reporter transcription units (MRTUs) in 6-well plates using FuGene 6 reagent (Roche; 3 ml FuGene/1 mg DNA). The MRTU constructs are regulated by a cis-regulating element (promoter). […] A major difference between the CIS and TRANS system is that in CIS activities of endogenous TFs are measured, whereas the TRANS assay evaluates changes in activities of exogenous, chimeric NR-Gal4 proteins. […] At the end of 24 hour incubation, total RNA was isolated using TriZol reagent (Invitrogen). The isolated RNA is then reverse-transcribed using oligo(dT) primer and Mo-MLV reverse transcriptase (Invitrogen) with DNAse I (Ambion) treatment for 30 min. The one-tenth of the produced cDNA was amplified by PCR using Taq DNA polymerase (Invitrogen) and two reporter sequence-specific primers. The PCR products were fluorescently labeled by primer extension with 6-arboxyfluorescein (6-FAM) 5'-labeled reporter sequence-specific primer (2 min at 95 C, 20 s at 68 C and 10 min at 72 C) and these products were digested with 5U of HpaI (New England Biolabs) for 2h at 37 C. The fragments were purified using Qiaquick PCR columns (Qiagen), analyzed on an ABI 3130xL genetic analyzer (Applied Biosystems) with peak positions identified by using a set of X-rhodamine (ROX)-labeled MapMarker1000 molecular weight standards (BioVentures). The raw capillary electrophoresis data was processed using Attagraph software (Attagene).
With `CCC(C)CCCC(C)(C)O` (stereo not given) the outcome was “inactive”.
For `COC(C(=O)O)c1ccccc1` (stereo not given), the outcome was “inactive”.
In the case of `COC(C)CCO` (stereo not given), the outcome is reported as “inactive”.
With `O=C(O)c1cccc(C(F)(F)F)c1` the outcome was “inactive”.
For `Cc1ccccc1C=O`, the outcome was “inactive”.
In the case of `CCCC[n+]1ccccc1`, the outcome is reported as “inactive”.
With `CCCCCCOC(=O)CCCCC` the outcome was “inactive”.
For `O=Cc1ccc(F)cc1`, the outcome was “inactive”.
In the case of `Cc1cc(C2(c3cc(C)c(O)cc3C)OS(=O)(=O)c3ccccc32)c(C)cc1O`, the outcome is reported as “inactive”.
In the case of `NCCOCCO`, the outcome is reported as “inactive”.
For `C=CCOC(=O)CCC1CCCCC1`, the outcome was “inactive”.
In the case of `Cc1ccc(C=O)cc1`, the outcome is reported as “inactive”.
In the case of `Nc1ccc(S(=O)(=O)O)c(N)c1`, the outcome is reported as “inactive”.
With `O=C1NC(=O)c2ccccc21` the outcome was “inactive”.
With `C=C(C)C(=O)OCCOC(=O)CC(C)=O` the outcome was “inactive”.
For `Nc1cc([N+](=O)[O-])ccc1O`, the outcome was “inactive”.
For `C=C(C)C1CCC(C)CC1O` (stereo not given), the outcome was “inactive”.
In the case of `CCC(=O)/C=C/C1C(C)=CCCC1(C)C` (stereo not given), the outcome is reported as “inactive”.
For `C=C(C)C(=O)O`, the outcome was “inactive”.
For `Nc1cc([N+](=O)[O-])ccc1Cl`, the outcome was “inactive”.
With `NCCCCCCN` the outcome was “inactive”.
With `CCCCC(CC)COCCC#N` (stereo not given) the outcome was “inactive”.
In the case of `CC(CC(C)(C)C)CC(C)(C)CC(C)(C)C` (stereo not given), the outcome is reported as “inactive”.
In the case of `CC(=O)[O][Al][O]C(C)=O`, the outcome is reported as “inactive”.
In the case of `C=C(C)C(=O)OCc1ccccc1`, the outcome is reported as “inactive”.
With `C=CC(=O)OCC(O)COc1ccccc1` (stereo not given) the AC50 was 25.2 µM (active).
In the case of `CN(C)c1ccc(O)c2c1C[C@H]1C[C@H]3[C@H](N(C)C)C(=O)C(C(N)=O)=C(O)[C@@]3(O)C(=O)C1=C2O`, the outcome is reported as “inactive”.
With `O=C(O)c1snc(Cl)c1Cl` the AC50 was 130 µM (active).
In the case of `CCCCO`, the outcome is reported as “inactive”.
For `CC(C)(COC(=O)c1ccccc1)COC(=O)c1ccccc1`, the outcome was “inactive”.
In the case of `CC(=O)O[C@]1(C(C)=O)CC[C@H]2[C@@H]3C[C@H](C)C4=CC(=O)CC[C@]4(C)[C@H]3CC[C@@]21C`, the outcome is reported as “inactive”.
For `Cc1ccc(Nc2ccc(O)c3c2C(=O)c2ccccc2C3=O)cc1`, the outcome was “inactive”.
With `Nc1nc2ccc([N+](=O)[O-])cc2s1` the outcome was “inactive”.
With `CC(=O)Nc1ccccc1O` the outcome was “inactive”.
With `CCCCCC(=O)OCCc1ccccc1` the outcome was “inactive”.
In the case of `N#Cc1ccccc1`, the outcome is reported as “inactive”.
With `CC(=O)/C=C/C1=C(C)CCCC1(C)C` the outcome was “inactive”.
For `Cc1ccc(C=O)s1`, the outcome was “inactive”.
With `CCCCC/C=C/C=C/C=O` the outcome was “inactive”.
For `CNC(=O)Oc1ccc2c(c1)[C@]1(C)CCN(C)[C@@H]1N2C`, the outcome was “inactive”.

— PubChem BioAssay (EPA / NIEHS)
